Data reported in PubChem BioAssay (NCI).
Values joined by “and” are separate entries in the source; they are usually repeats but may differ in a detail not shown here. Identical values can stand only once. About 83,000 compounds went through this panel and 20% of them were active in at least one assay; those are over-represented in the sample as a whole.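 Interpretation: 100, growth as untreated; towards 0, rising growth inhibition; 0, no net growth; 0 to -100, cell death. Compounds scoring below 10 were considered active.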 Active and inactive are the calls of the source.

test system: SK-MEL-2 melanoma; assay: NCI-60 one-dose screen, 48 h (100 = growth as untreated, 0 = no growth, -100 = all killed); conditions: 10 µM unless noted
Description: Growth inhibition of the SK-MEL-2 human tumor cell line is measured as a screen for anti-cancer activity. Cells are grown in 96 well plates and exposed to the test compound for 48 hours. Compounds are tested at a single concentration, which is 10^-5 M for most compounds. The reported endpoint is percent growth (GI% or GIPRCNT), where numbers from 0 - 100% represent growth inhibition, and numbers from -100% - 0 represent cell death. For example, a value of 40 represents 60% growth inhibition. A value of 0 means no net growth occurred over the course of the experiment. A value of -40 indicates 40% of cells at the beginning of the experiment died by the end of the experiment. A value of -100 means all cells are dead at the end of the experiment.
NCI-60 Human Tumor Cell Lines Screen was performed using the standard one-dose NCI protocol, which is described in more detail at https://dtp.cancer.gov/discovery_development/nci-60/default.htm.
Compounds with GIPRCNT values below 10 were considered active. Activity score was based on GIPRCNT using the following formula: […]
Score is 0 for GIPRCNT values of 100 or above, 50 for GIPRCNT values of 0, and 100 for GIPRCNT values of -100.

Row | SMILES | growth
1 | NC(=O)c1ccc(-c2ccc3ncnc(N4CCc5cc(F)c(Cl)cc54)c3c2)cn1 | 95.2% (inactive)
2 | O=C(NN1C(=O)/C(=C/C=C/c2ccc([N+](=O)[O-])o2)SC1=S)c1ccc([N+](=O)[O-])cc1 | -89.8% (active)
3 | COc1ccc(C(=O)/C=C/c2ccc3c(c2)OCCO3)cc1S(N)(=O)=O | 114% (inactive)
4 | COc1cc2cc(C(=O)N3C[C@@H](CCl)c4c3cc(OC(=O)N(C)CCSSCCN3CCOCC3)c3ccccc43)[nH]c2c(OC)c1OC | -86.8% (active)
5 | N#CC1=C(c2cccs2)Nc2c(c(-c3ccccc3)nn2-c2ccccc2)C12C(=O)Nc1ccccc12 (stereo not given) | 90.1% (inactive)
6 | N#Cc1cc(-c2ccc3ncnc(N4CCc5cc(F)c(Cl)cc54)c3c2)cnc1N | 52% (inactive)
7 | Cc1ccc(C(=O)Nc2cc(-n3cnc(F)c3)cc(C(F)(F)F)c2)cc1C#Cc1cnc2cccnn12 | 40.7% (inactive)
8 | Cc1nc(N)ncc1-c1ccc2ncnc(N3CCc4cc(F)c(Cl)cc43)c2c1 | 100% (inactive)
9 | Cc1cc(C)c2[nH]c(=O)c(C(c3nnnn3Cc3ccc4c(c3)OCO4)N3CCN(C)CC3)cc2c1 (stereo not given) | 105% (inactive)
10 | CC[C@]12C=CCN3CC[C@@]4(c5ccc(OC)cc5N(C)[C@H]4[C@@](O)(C(=O)OC)[C@@H]1OC(=O)CCCC[P+](c1ccc(F)cc1)(c1ccc(F)cc1)c1ccc(F)cc1)[C@@H]32 | -54% (active)
11 | CCCCNc1ccc2c3c(cccc13)C(=O)N(c1cccc(-c3nn(-c4ccccc4)cc3-c3nc4ccccc4s3)c1)C2=O | 98.1% (inactive)
12 | COc1cc(NC(=O)CSc2nnc(-c3ccc(-c4nc5ccc(Cl)cc5[nH]4)cc3)o2)cc(OC)c1OC | 40.3% (inactive)
13 | Nc1cc2ccccc2c(=O)n1NC(=O)c1ccc(Br)cc1 | 108% (inactive)
14 | CC(C)CN1C(=O)/C(=C\C(=O)c2cc3ccccc3oc2=O)c2ccccc21 | 101% (inactive)
15 | CN1CCc2c(sc3ncnc(N/N=C/c4cccc(Cl)c4Cl)c23)C1 | 104% (inactive)
16 | O=C(CSc1nnc(-c2ccc(-c3nc4ccccc4[nH]3)cc2)o1)Nc1ccc(Cl)cc1 | 70.6% (inactive)
17 | COC(=O)c1c(C(=O)OC)c2c3ccccc3c3ccccc3n2c1C(=O)C(F)(F)F | 94.4% (inactive)
18 | N#CC1=C(c2ccco2)Nc2c(c(-c3ccccc3)nn2-c2ccccc2)C12C(=O)Nc1ccc(Br)cc12 (stereo not given) | 87% (inactive)
19 | CN1C(=O)C(O)(CC(=O)c2cc3ccccc3oc2=O)c2ccccc21 (stereo not given) | 111% (inactive)
20 | COc1ccc(-c2cc(C)nc3[nH]c(=O)sc23)cc1 | 100% (inactive)

Row | SMILES | growth
21 | COc1ccc(-c2nc3ccc(-c4nnc(SCC(=O)Nc5ccc(/C(C)=N\O)cc5)o4)cc3[nH]2)cc1 | 76.2% (inactive)
22 | C[C@@H]1[C@H]2C[C@@H](C[C@H]1NCc1nc3ccccc3n1C1CCCCCC1)C2(C)C | 70.6% (inactive)
23 | CCOC(=O)/C(F)=C/C1CC1CCc1ccc(OCC)cc1 (stereo not given) | 102% (inactive)
24 | Nc1nn2c(-c3cc4cc(Br)ccc4oc3=O)ccnc2c1N=Nc1ccc(S(N)(=O)=O)cc1 | 94.6% (inactive)
25 | Cc1ccc(C(=O)Nc2cc(-n3ccnc3C)cc(C(F)(F)F)c2)cc1C#Cc1cnc2cccnn12 | -64.1% (active)
26 | O=C(CSc1nnc(-c2ccc(-c3nc4ccc(Cl)cc4[nH]3)cc2)o1)Nc1ccccc1 | 54.5% (inactive)
27 | COc1ccc(-n2c(NC(=O)N3CCN(C)CC3)c(C#N)c3ccccc32)cc1 | 72.9% (inactive)
28 | O=C(N/N=C/c1ccc(B(O)O)s1)c1[nH]c2ccc(Br)cc2c1-c1ccccc1 | -82.6% (active)
29 | Cc1ccc(Cl)cc1NC(=O)Nc1nc2ccc([N+](=O)[O-])cc2s1 | -47.1% (active)
30 | COc1ccc(N=Nc2c(N)nn3c(N)c(C#N)c(-c4ccc(F)cc4)nc23)cc1 | 110% (inactive)
31 | Cc1ccc(/C=C/C(=O)c2ccc(S(=O)(=O)NCCNc3nc(N(C)C)nc(N4CCOCC4)n3)cc2)cc1 | 94.1% (inactive)
32 | COc1ccc(NC(=O)CSc2nnc(-c3ccc(-c4nc5ccccc5[nH]4)cc3)o2)cc1 | 61.8% (inactive)
33 | NS(=O)(=O)c1cccc(Nc2nc(SCC(=O)c3ccc(F)cc3)nc3ccccc23)c1 | -47% (active)
34 | CS(=O)(=O)Nc1cccc(-n2c(COc3ccc(OC(F)(F)F)cc3)nc3ccccc32)c1 | 86% (inactive) and 110% (inactive)
35 | COc1cc(C2C(C(=O)OCc3ccccc3)=C(C)Nc3nc4ccccc4n32)cc(OC)c1OC (stereo not given) | 47.5% (inactive)
36 | COc1cc(CNC(=O)[C@]23CCC(C)(C)CC2C2=CCC4[C@@]5(C)CCC(OC(C)=O)C(C)(C)C5CC[C@@]4(C)[C@]2(C)CC3)ccc1OCc1cn(-c2ccc(Cl)cc2Cl)nn1 (stereo not given in full) | 99.8% (inactive)
37 | COc1ccc(/C=C/C(=O)c2ccc(S(=O)(=O)NCCNc3nc(N(C)C)nc(N4CCOCC4)n3)cc2)cc1 | 94.9% (inactive)
38 | Cc1ccc(C2CC(c3ccc(NC(=S)Nc4ccccc4)cc3)=NN2c2ccc(S(N)(=O)=O)cc2)cc1 (stereo not given) | 13.4% (inactive)
39 | Oc1ccc(Cl)c(Nc2nc(SCCN3CCOCC3)nc3c2cnn3CC(Cl)c2ccc(Br)cc2)c1 (stereo not given) | 20.6% (inactive)
40 | Nc1nc2cc(-c3ccc4ncnc(NCc5ccccc5)c4c3)ccc2o1 | 42.2% (inactive)
